10 compounds from PubChem BioAssay (NCATS) can be followed below.

Inconclusive results are not listed. Activity calls are given as the source filed them. Calls come from the whole dose curve; as a rule, active = well fitted cell-killing curve with a large enough effect; inconclusive = small, poorly fitted or top-dose-only effect, or effect the other way; inactive = no such curve, though single readings can be large or run the other way.

Assay [1] in a line: Viability qHTS for spleen associated tyrosine kinase inhibitor (SYKi) naive MV4-11 cells (AID 1963823). Note: nearly all actives have a fitted effect of over 40% in size. A digest of the protocol: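 Viability of MV4-11 AML cells lacking prior SYK inhibitor exposure is scored by CellTiter-Glo luminescence following 72 hr compound incubation at 37 C, 5% CO2, seeded at 500 cells per well.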
(Quantitative high-throughput screening tests each substance at several concentrations.)

Assay [2] can be described thus: Viability qHTS for spleen associated tyrosine kinase inhibitor (SYKi) drug resistant MV4-11 cells (AID 1963824). Note: nearly all actives have a fitted effect of over 35% in size. A digest of the protocol: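 SYK inhibitor-resistant MV4-11 AML cells, 500 per well, added to predispensed compounds and incubated 72 hr at 37 C, 5% CO2. Viability measured by CellTiter-Glo luminescence after 10 min at room temperature.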
Potency is the fitted concentration of half-maximal effect.

For `CC1(C)[C@@H](O)CC[C@]2(C)[C@H]3CC=C4[C@@H]5C[C@](C)(C(=O)O)CC[C@]5(C)CC[C@@]4(C)[C@]3(C)CC[C@@H]12`, the Potency entry in assay [1] and in assay [2] was “inactive” throughout.

With `O=C(O[C@H]1[C@@H]2C=CO[C@@H](O[C@@H]3O[C@H](CO)[C@@H](O)[C@H](O)[C@H]3O)[C@@H]2[C@@]2(CO)O[C@@H]12)c1ccccc1`, the Potency entry in assay [1] and in assay [2] was “inactive” each time.

As to `C/C=C(\C)[C@@H]1C(C)=C[C@@H]2[C@H]([C@@H]1/C=C/C=C/C(=O)O)[C@@H](C)CC[C@@H]2O`, the Potency in assay [1] is 6.4 µM (active); in assay [2] it was 3.6 µM (active).

With `COc1cc2c(c(OC)c1O)C(c1ccc(O)cc1)C1C(=O)OC3C(COC(=O)C1=C2)OC(CO)(OC1OC(COC(=O)/C=C/c2ccc(OC4OC(C)C(O)C(O)C4O)cc2)C(O)C(O)C1O)C3O` (stereo not given), in assay [1], the viability (% of control) is 95.6% [at 9.25 µM] (inactive). In addition, the viability, % of control in assay [2] was 81.2% [at 9.25 µM] (inactive).

For `O=C(O)c1ccc(OC2OC(CO)C(O)C(O)C2O)cc1` (stereo not given), the Potency entry in assay [1] and in assay [2] was “inactive” throughout.

Turning to `CC1C2=CC(=O)OC2(O)CC2C1C(OC(=O)c1ccccc1)C(OC(=O)c1ccccc1)C1(O)C2(C)CCC(O)C1(C)C(=O)O` (stereo not given), the Potency result in assay [1] and in assay [2] was “inactive” each time.

Consider `Cc1nc(N2CCN(C(=O)c3ccco3)CC2)c2c3c(sc2n1)CCCC3`, for which the values for the Potency in assay [1] and in assay [2] were 9.2 µM (active) and 14.6 µM (active), respectively.

For the compound `CCCCC(=O)N(Cc1ccc(-c2ccccc2-c2nn[nH]n2)cc1)C(C(=O)O)C(C)C` (stereo not given), the Potency result in assay [1] and in assay [2] was “inactive” each time.

Turning to `Brc1ccc([C@H]2CN3CCSC3=N2)cc1`, the Potency entry in assay [1] and in assay [2] was “inactive” in each case.

`CC(C)CNC(=O)/C=C/CCCCc1ccc2c(c1)OCO2`: the Potency entry in assay [1] and in assay [2] was “inactive” each time.
